Hits are enriched below; roughly 9.9% of the tested compounds scored in any of these assays.
MCF10A rerep – A quantitative high throughput screen for small molecules that induce DNA re-replication in MCF 10a normal breast cells; MCF 10A DNA re-replication, Hoechst nuclear intensity, 48 h; Potency, µM (highest dose often 46.1 µM), usual class: activators; 350,000 tested, 2.9% active; AID 624296, 2012; further: nearly all actives have a fitted effect of over 50% in size
KB-3-1 cytotox – qHTS assay for MDR1-selective chemotherapeutics: Primary screen using the parental adenocarcinoma cell KB-3-1. KB-3-1 viability, CellTiter-Glo ATP luminescence, 72 h. Potency, µM (highest dose often 46.1 µM), hits mostly cytotoxic. 400,000 tested, 1.4% active; further: nearly all actives have a fitted effect of over 60% in size
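Cytotoxicity measured as CellTiter-Glo luminescence after 72 h at 37 C. Compound titrations were pinned onto drug-naive KB-3-1 parental adenocarcinoma cells grown in DMEM with 10% FBS, and normalized data fitted to concentration-response curves.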
SW480 rereplic – A quantitative high throughput screen for small molecules that induce DNA re-replication in SW480 colon adenocarcinoma cells | Potency, µM (doses to about 46.1 µM), hits mostly activators | AID 624297, 2012 | SW480 DNA re-replication, Hoechst DNA content imaging, 48 h | 340,000 tested, 1.8% active; further: nearly all actives have a fitted effect of over 55% in size
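Image-based DNA-content assay: after two days of treatment, nuclei were labelled with the DNA dye Hoechst and imaged, and hits were compounds raising the count of nuclei showing high fluorescence intensity.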
KB-V1 MDR tox – qHTS assay for MDR1-selective chemotherapeutics: Primary screen using the drug-selected MDR subline cells KB-V1 | KB-V1 MDR cells viability, CellTiter-Glo, 72 h | Potency, µM (titrated, usually from 46.1 µM), actives largely listed as cytotoxic | 400,000 tested, 3.4% active | AID 1347076, 2019; further: nearly all actives have a fitted effect of over 60% in size
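KB-V1, DMEM (no phenol red) + 10% FBS; cpd pin-transferred, titration series; 72 h, 37 degrees C; CellTiter-Glo, luminescence. Data normalized, curve-fit.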
IL-1B inflam inh – qHTS for Inhibitors of Inflammasome Signaling: IL-1-beta AlphaLISA Primary Screen. 360,000 tested, 4.7% active. THP-1 LPS/ATP IL-1B secretion, AlphaLISA, 16 h; active compounds read low. activity change, % at 57.5 µM. AID 743279, 2014; in the data active means activity change below about -50%; inconclusive means mostly about -30% to -49%
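Secreted IL-1B measured by AlphaLISA bead assay after 16 h compound exposure of THP-1 cells; compounds (final up to 57.5 uM) added 1 h before LPS (250 ng/mL) and ATP (1.25 mM) stimulation; lower signal means less secretion.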
Large screens that a line does not name were inactive. Unless noted, the call rests on the fitted dose curve; in most records, active means well fitted curve in the direction sought with a large enough effect; inconclusive means small, poorly fitted or top-dose-only effect, or another doubt; inactive means no such curve, though single readings can be large; an effect the other way counts as inactive or inconclusive.

COc1cc(SC)ccc1C(=O)Nc1ccc(C)cc1C	MCF10A rerep inconclusive, KB-V1 MDR tox 9.2µM
CC(C)n1nc(C(=O)Nc2ccccc2N2CCOCC2)c2ccccc2c1=O	MCF10A rerep inconclusive, KB-V1 MDR tox 3.66µM
O=C(NCc1ccccc1)c1cc(C2COCCN2C(=O)C2CC2)on1 (stereo not drawn)	KB-V1 MDR tox inconclusive (no result: MCF10A rerep, SW480 rereplic)
Cc1ccc(C(C)C)cc1OCC(=O)NCCCn1ccnc1	MCF10A rerep 1.5µM
CC12CCC(C/C1=N\N=C1\NC(=O)/C(=C\c3cccc(Br)c3)S1)C2(C)C (stereo not drawn)	MCF10A rerep 18µM, KB-V1 MDR tox inconclusive, IL-1B inflam inh -68
OCC[C@@H]1C[C@H](O)[C@@H](O)[C@@]2(OCCc3cc(Cl)ccc32)O1	none (no result: MCF10A rerep, SW480 rereplic)
NS(=O)(=O)c1ccc(NC(=O)CNC(=O)c2ccc3c(c2)OCO3)cc1	none
COc1ccc(NS(=O)(=O)c2cccs2)cc1S(=O)(=O)N1CCOCC1	none
CCOC(=O)CC1(C)Oc2cc(Cl)ccc2N1S(=O)(=O)c1ccc(C)cc1 (stereo not drawn)	KB-3-1 cytotox 18.4µM, KB-V1 MDR tox inconclusive (no result: MCF10A rerep, SW480 rereplic)
Cc1ccc(C(C)C)c(OCC(=O)Nc2c(C(=O)c3ccccc3)oc3ccccc23)c1	KB-V1 MDR tox inconclusive (no result: MCF10A rerep, SW480 rereplic, IL-1B inflam inh)
COCCc1nc2ccc(C(=O)N(C)Cc3cccc(-n4nc(C)cc4C)c3)cc2o1	none
COc1cc(/C=C2/SC(=S)N(Cc3ccccc3)C2=O)ccc1O	KB-3-1 cytotox inconclusive, SW480 rereplic inconclusive, IL-1B inflam inh -82
CNS(=O)(=O)c1cccc2nsnc12	none
CC(=O)c1cccc(NC(=O)CCc2c(C)nc3c(c(C)nn3-c3ccccc3)c2C)c1	none (no result: MCF10A rerep, SW480 rereplic, IL-1B inflam inh)
CC1(C(=O)NCc2cccs2)Cc2c(-c3ccccc3)ccnc2O1 (stereo not drawn)	KB-3-1 cytotox 5.8µM, KB-V1 MDR tox inconclusive (no result: MCF10A rerep, SW480 rereplic)
Cn1c(=O)[nH]c(=O)c2c1nc(SCC(O)CCl)n2Cc1ccccc1 (stereo not drawn)	none
O=C(c1ccncc1)N(Cc1cc2ccccc2[nH]c1=O)C1CCCCC1	MCF10A rerep inconclusive, KB-3-1 cytotox 9.2µM, KB-V1 MDR tox inconclusive
CSCCC(N=C(NS(=O)(=O)c1ccc(C)cc1)c1ccccc1)C(=O)O (stereo not drawn)	none
O=C(Nc1nnc(-c2ccco2)o1)c1ccc(S(=O)(=O)N2CCCCC2)cc1	KB-3-1 cytotox inconclusive, KB-V1 MDR tox inconclusive (no result: MCF10A rerep, SW480 rereplic)
O=C(CN1CCOCC1)Nc1cccc(S(=O)(=O)N2CCCCCC2)c1	none
CCOc1ccc(/C=N/NC(=S)NC2CC3CC2C2C=CCC32)cc1 (stereo not drawn)	MCF10A rerep 6.5µM
C(=N\Nc1ccccn1)/c1c[nH]c2ccccc12	KB-V1 MDR tox inconclusive, IL-1B inflam inh -95
CCc1nc2ccc(C(=O)NCc3ccc(OC)cc3)cn2c1N(C)CCC(C)C	KB-V1 MDR tox inconclusive, IL-1B inflam inh inconclusive (no result: MCF10A rerep, SW480 rereplic)
Cc1ccc(C(=O)NNC(=O)CCCCC(=O)NNC(=O)c2ccc(C)cc2)cc1	KB-V1 MDR tox inconclusive
Cc1nc(N2CCOCC2)[nH]c(=O)c1C	none
COc1ccc(NC(=O)CN2C(=O)c3ccccc3S2(=O)=O)cc1OC	IL-1B inflam inh -82.6
O=C(Nc1ccc(N2CCCCC2)cc1)c1ccc([N+](=O)[O-])o1	MCF10A rerep inconclusive, KB-3-1 cytotox inconclusive, SW480 rereplic inconclusive, KB-V1 MDR tox inconclusive, IL-1B inflam inh -99.1
Cc1ccc(/C=N/NC(=O)c2cc(-c3ccncc3)nc3ccccc23)o1	MCF10A rerep inconclusive, KB-3-1 cytotox 5.8µM, SW480 rereplic inconclusive
c1ccc(-c2noc(CSc3nnnn3C3CCCCC3)n2)cc1	KB-V1 MDR tox 18µM
CC(C)NC(=NCc1ccc(Cl)cc1Cl)Nc1ccccc1	SW480 rereplic inconclusive, KB-V1 MDR tox inconclusive (no result: IL-1B inflam inh)
O=C1/C(=C/c2ccccc2)CN(C(=O)CCN2CCOCC2)C/C1=C\c1ccccc1	MCF10A rerep 2.31µM, SW480 rereplic inconclusive, KB-V1 MDR tox inconclusive, IL-1B inflam inh -101.4
O=C(NC(=S)Nc1cccc(C(F)(F)F)c1)c1csnn1	SW480 rereplic 6.5µM
OCCN1CCN(c2ncnc3sc(-c4ccccc4)cc23)CC1	MCF10A rerep inconclusive, IL-1B inflam inh -93.3
COc1ccc(CNC(=O)Nc2nc(C(N)c3ccccc3)cs2)cc1 (stereo not drawn)	none (no result: MCF10A rerep, SW480 rereplic)
CC(=O)OCC1O[C@@H](O[C@@H]2C[C@H]3C(C)(C)[C@H](OC(C)=O)CC[C@]3(C)[C@H]3CC[C@]45C[C@]4(CC[C@H]5[C@@H](C)C[C@@H](O)[C@H](O)C(C)(C)O)[C@@]32C)[C@H](O)[C@@H](O)[C@@H]1O (stereo partly drawn)	MCF10A rerep 7.3µM, SW480 rereplic 21µM (no result: KB-3-1 cytotox, KB-V1 MDR tox, IL-1B inflam inh)
CCOc1ccc(NC(=O)Cn2c(=O)n(CCc3ccccc3)c(=O)c3c4c(sc32)CN(C(C)=O)CC4)cc1	none (no result: MCF10A rerep, SW480 rereplic, IL-1B inflam inh)
Cc1c(NC(=O)COc2ncnc3ccccc23)c(=O)n(-c2ccccc2)n1C	KB-V1 MDR tox inconclusive
COc1ccc(N2CCN(CCNC(=O)c3ccc4c(c3)[nH]c(=S)n3c5ccccc5nc43)CC2)cc1	SW480 rereplic 7.31µM
CC(=O)c1c(C)[nH]c(C(=O)OC(C)C(=O)Nc2ccc(C)c(S(=O)(=O)N3CCOCC3)c2)c1C (stereo not drawn)	none
CCOc1ccccc1NC(=O)CCN(c1ccc(C)cc1)S(=O)(=O)c1ccccc1	KB-3-1 cytotox inconclusive, KB-V1 MDR tox 2.6µM
Cc1ccc(N(CCC(=O)O)S(=O)(=O)c2ccccc2)cc1	none
COC(=O)Cn1c2ccc(Cl)cc2c2nc(C)sc21	none
O=C(COC(=O)COc1cccc(C(F)(F)F)c1)NC(=O)NC1CCCCC1	none
CCN1c2ccccc2-c2nc(SCC(=O)NCc3ccccc3)ncc2S1(=O)=O	none (no result: MCF10A rerep, SW480 rereplic, IL-1B inflam inh)
O=c1c2ccccc2nc2sc(Nc3cccc(N4CCNCC4)c3)nn12	KB-3-1 cytotox inconclusive (no result: MCF10A rerep, SW480 rereplic, IL-1B inflam inh)
CC(C)Oc1ccc(-c2nc(NCC3CCCO3)c3ccccc3n2)cc1 (stereo not drawn)	MCF10A rerep inconclusive, SW480 rereplic inconclusive, IL-1B inflam inh -78.5
CCOc1ccc(C(=O)Nc2ccc(-c3nc4ccccc4o3)cc2)cc1[N+](=O)[O-]	KB-V1 MDR tox inconclusive (no result: MCF10A rerep, SW480 rereplic, IL-1B inflam inh)
COc1cccc(CNc2nc3cc(-c4ccccc4)sc3c(=O)n2C)c1	KB-3-1 cytotox 7.3µM, KB-V1 MDR tox 2.3µM (no result: MCF10A rerep, SW480 rereplic)
c1ccc(-c2ccc(-c3nc(-c4cccnc4)no3)cc2)cc1	KB-V1 MDR tox 16.4µM

Screening results as filed in PubChem.
